Source: PubChem
Sampled rows, rich in hits. Any-hit rate of the full collection: about 1.4%.
Glioma ERSR ind: qHTS for Inducers of the Endoplasmic Reticulum Stress Response (ERSR) in Human Glioma: qHTS. hit rate 0.02% among 420,000. Potency, µM, hits mostly activators. U87-MG GRP78 promoter luciferase reporter, 16 h. AID 602332, 2012; also: series mostly up to about 76 µM; nearly all actives have a fitted effect of over 35% in size
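Stably transfected U87-MG human glioma cells carrying a GRP78-based luminescent sensor were seeded at 1000 cells/well, pin-dosed with compounds and incubated 16 h. Luciferase reagent was then added, and end-point luminescence was read after 10 min at room temperature.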
KCNH2 3.1 inh: qHTS for Inhibitors of KCHN2 3.1: Mutant qHTS. AID 720553, 2013. hit rate 0.95% among 340,000. activity change, % (tested at about 1.8 µM). U2OS KCNH2 3.1, thallium flux FluxOr; stronger effect = lower value;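 active = maximum activity change below -70%; inconclusive = maximum activity change from -70% to -50%; inactive = maximum activity change above -50%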;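 also: thallium influx rate constant from kinetic fluorescence after stimulation buffer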
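FluxOr-based Tl+ influx in U2OS cells transduced with KCNH2 3.1 virus; rate constants normalized to DMSO controls.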
KCNH2 WT inh: qHTS for Inhibitors of KCHN2 3.1: Wildtype qHTS. Voltage-gated inwardly rectifying potassium channel KCNH2 (Homo sapiens), Q12809. U2OS, BacMam KCNH2, thallium flux FluxOr; stronger effect = lower value. activity change, % at 1.84 µM. hit rate 0.37% among 340,000. AID 720551, 2013;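 active = maximum activity change below -70%; inconclusive = maximum activity change between -70% and -50%; inactive = maximum activity change above -50%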
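U2OS cells transduced with wild-type KCNH2 virus are loaded with FluxOr dye for 45 min, and thallium flux is measured in kinetic reads before and after stimulation buffer. Rate constants are normalized to DMSO controls.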
RXFP1 ag: qHTS Assay for Agonists of the Relaxin Receptor RXFP1 | Potency, µM (titrated, usually from 57.5 µM), hits mostly activators | AID 2676, 2010 | HEK293T-RXFP1 cAMP TR-FRET, 30 min; response scale: percent of porcine relaxin response, buffer zero | hit rate 0.3% among 370,000 | Relaxin receptor 1 (Homo sapiens), Q9HBX9; also: nearly all actives have a fitted effect of over 60% in size
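Agonist response is measured as cAMP accumulation in an RXFP1-transfected HEK293T line under PDE4 inhibition. Values are scaled between buffer-only and 29 nM porcine relaxin, and EC50s come from standard Hill equation fits.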
PTHR1 ag: qHTS for PTHR1 Agonists: Primary Screen | Parathyroid hormone/parathyroid hormone-related peptide receptor (Homo sapiens), Q03431 | HEK293 GP2 PTHR1 cells, GloSensor cAMP luminescence, 1 h | Potency, µM (doses to about 115 µM), actives largely listed as activators | hit rate 0.075% among 410,000; also: nearly all actives have a fitted effect of over 55% in size
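HEK-293-derived GP2 cells expressing PTHR1 and a GloSensor cAMP reporter, 3,000/well, plated overnight, given luciferin plus IBMX (each 0.5 mM as added) for 1 h at 37 °C, then compound for 1 h at 37 °C. Luminescence was read after 15 min at room temperature.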
RXFP1 antag: qHTS Assay for Antagonists of the Relaxin Receptor RXFP1 | HEK293-RXFP1, relaxin-stimulated cAMP HTRF, 30 min; stronger effect = lower value | activity change, negative = inhibition, % at 57.5 µM | hit rate 0.59% among 350,000;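 active = activity change of -60% or lower, but not beyond a set lower limit; inconclusive = change between -60% and -40%, or beyond the set limit; inactive = change above -40%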
Of the large screens only hits and unclear results are named; the others gave an inactive call. Unless noted, calls follow the shape of the dose curve; as a rule, active = well fitted curve in the direction sought with a large enough effect; inconclusive = small, poorly fitted or top-dose-only effect, or another doubt; inactive = no such curve, though single readings can be large; an effect the other way counts as inactive or inconclusive.

O=C(N/N=C/c1ccccn1)c1ccc(NC(=O)c2cccc([N+](=O)[O-])c2)cc1	KCNH2 3.1 inh -70.6
O=C(Oc1ccccc1C(=S)N1CCOCC1)c1ccc([N+](=O)[O-])cc1[N+](=O)[O-]	none
O=C(NNC(=O)c1ccccc1O)c1cccc(Br)c1	KCNH2 3.1 inh -81
CO/N=C/c1ccc(N2CCN(C(=O)c3ccc(Cl)cc3Cl)CC2)c([N+](=O)[O-])c1	KCNH2 3.1 inh -109
OC(COc1ccc(F)cc1)CN1CCN(CC(O)COc2ccc(F)cc2)CC1 (stereo unspecified)	KCNH2 3.1 inh -74
CCCCc1ncc(CN2CCC(n3nccc3NC(=O)c3ccccc3OC)CC2)[nH]1	KCNH2 3.1 inh -79.3
Cc1cccc(N2CCN(C(=O)c3cc4c(=O)n(C)c5ccccc5c4n3C)CC2C)c1 (stereo unspecified)	RXFP1 antag -77.1
O=C(O)c1ccc(Cl)c(S(=O)(=O)N(Cc2ccccc2)c2ccc(F)cc2)c1	PTHR1 ag inconclusive (no result: KCNH2 WT inh)
CC(C)Cn1c(/C=C/c2ccccc2)nc2ccccc21	RXFP1 antag -66
Cc1ccc(NC(=O)Cc2noc3ccccc23)nc1	none (no result: RXFP1 antag)
COc1ccccc1NS(=O)(=O)c1cccc(NC(=O)c2sc3ccccc3c2Cl)c1	none
Cc1cc(/C=C2\SC(=S)NC2=O)c(C)[nH]1	RXFP1 antag -111
COc1ccccc1N(C)S(=O)(=O)c1ccc(C(=O)NCC(c2ccco2)N2CCCCC2)cc1 (stereo unspecified)	KCNH2 3.1 inh -94 (no result: RXFP1 ag)
O=C(NCCC1=CCCCC1)C1CCN(S(=O)(=O)N2CCOCC2)CC1	KCNH2 3.1 inh -71, PTHR1 ag inconclusive
COc1ccc(Cn2c(=N)c(C(=O)NCC3CCCO3)cc3c(=O)n4ccccc4nc32)cc1 (stereo unspecified)	none (no result: RXFP1 antag)
COc1ccc(NC(=O)Nc2ccc3c(c2)C(=O)N([C@H](C)CO)C[C@H](C)[C@@H](CN(C)S(=O)(=O)c2ccccc2)O3)cc1	KCNH2 3.1 inh -97 (no result: RXFP1 ag, RXFP1 antag)
Cc1ccc(OCC(=O)N(Cc2ccco2)Cc2ccco2)cc1	none (no result: KCNH2 3.1 inh, KCNH2 WT inh)
CCC(=O)N1CCN(c2ccc(NC(=O)c3ccc([N+](=O)[O-])o3)cc2)CC1	none
CC(C)C[C@@H](CN1CCCC1CN1C(=S)NC[C@@H]1Cc1ccc(O)cc1)N1C[C@H](Cc2ccc(O)cc2)N(CCc2ccccc2)C1=S (stereo partly specified)	KCNH2 3.1 inh -79, KCNH2 WT inh -121 (no result: RXFP1 ag, RXFP1 antag)
Cn1cc(CN2CCC(n3nccc3NC(=O)c3ccccc3Cl)CC2)c2ccccc21	KCNH2 WT inh -78.9, PTHR1 ag inconclusive, RXFP1 antag inconclusive
CCn1c(CNc2cccc(C(F)(F)F)c2)n[nH]c1=S	RXFP1 antag -110
Brc1ccc2c(c1)C(c1ccc(N3CCOCC3)cc1)=NNC(c1cccs1)=N2	Glioma ERSR ind 31.6µM
COc1ccc(CCNS(=O)(=O)c2ccc3c(c2)OCCO3)cc1OC	none
Cc1cc(OCCN2CC(C)OC(C)C2)ccc1[N+](=O)[O-] (stereo unspecified)	none
COc1cc2c(cc1OC)C(C1(O)CCCCC1)NCC2 (stereo unspecified)	none
CCc1ccc(-c2cc3c(=O)n(CC(=O)NCCCN4CCC(Cc5ccccc5)CC4)nc(C)n3n2)cc1	KCNH2 3.1 inh -91.3
Cc1ccc(-c2nc(CS(=O)(=O)CC(=O)NCCN3CCOCC3)c(C)o2)cc1	KCNH2 WT inh -187
Cc1cc(C)c(Cn2c3ccccc3c3cnn(CC(=O)NCCN4CCOCC4)c(=O)c32)c(C)c1	RXFP1 antag -64.3
Cc1cc(C)n(-c2nc3ccccc3n3cnnc23)n1	KCNH2 3.1 inh -102.5
Cc1ccc(N2C(=O)C(O)(C(F)(F)F)C3=C2CC(C)(C)CC3=O)cc1 (stereo unspecified)	none
Nc1cc(N)nc(SCc2cc([N+](=O)[O-])cc3c2OCOC3)n1	none
CC(=O)OC1CC[C@@]2(C)C3CC[C@@]4(C)C(CC5O[C@@]6(CCC(C)CO6)C(C)C54)C3CC[C@@H]2C1 (stereo partly specified)	none (no result: KCNH2 3.1 inh, KCNH2 WT inh, RXFP1 ag, PTHR1 ag, RXFP1 antag)
Cc1sc2ncnc(N3CCC(C(=O)NNC(=O)COc4ccc(Cl)cc4)CC3)c2c1C	none (no result: RXFP1 ag)
CC1CC(C)CN(CCCCOc2ccc([N+](=O)[O-])cc2)C1 (stereo unspecified)	KCNH2 3.1 inh -99, KCNH2 WT inh inconclusive
CN1C(=O)OC(C)(C)C1=O	none (no result: KCNH2 3.1 inh, KCNH2 WT inh, RXFP1 ag, PTHR1 ag, RXFP1 antag)
O=C(O)CCCn1c(O)c(C=C2N=c3ccccc3=N2)sc1=S	none
O=C(Nc1ccnn1C1CCN(C/C=C/c2ccccc2)CC1)c1ccccc1	KCNH2 3.1 inh -91, KCNH2 WT inh -91
CC(=O)N(C)/C=C1\Sc2ccccc2C1=O	none
OC(COc1ccc(-c2ccccc2)cc1)CN1CCCCC1 (stereo unspecified)	KCNH2 3.1 inh -73 (no result: RXFP1 ag)
O=C(O)c1cccc(Cn2c(Cl)c(/C=N/Nc3ccccc3)sc2=O)c1	RXFP1 antag -73.6
CN(C1CCCCC1)S(=O)(=O)c1ccccc1	none
Cn1cc(C(=O)NC2C3CC4CC(C3)CC2C4)cn1 (stereo unspecified)	none
CCc1ccccc1NC(=O)c1nnn(CC(=O)Nc2cccc(C)c2C)c1N	none
COC(=O)CN1C(=O)[C@H]2[C@@H](c3ccc(C)o3)N3C(=O)CN(CCO)C(=O)[C@@]3(C)[C@H]2C1=O	none (no result: KCNH2 3.1 inh, KCNH2 WT inh, RXFP1 antag)
CSc1ccc(CN2CCN(Cc3ccc([N+](=O)[O-])cc3)CC2)cc1	KCNH2 3.1 inh -110, KCNH2 WT inh -112, RXFP1 antag inconclusive
O=C(Nc1nnc(SCc2ccc(F)cc2)s1)C1Cc2ccccc2CN1C(=O)c1ccco1 (stereo unspecified)	RXFP1 antag -64
CC(/C=N\NC(=O)CN1CCN(S(=O)(=O)c2ccc(C)cc2)CC1)=C\c1ccccc1	KCNH2 3.1 inh -83.8
CN1c2cc(Cl)ccc2-c2nc(SCC(=O)Nc3ccc(F)cc3F)ncc2S1(=O)=O	RXFP1 ag 31.6µM (no result: KCNH2 3.1 inh, KCNH2 WT inh)
O=C(O)CCCC(=O)NNC(=O)c1cccc(Br)c1	KCNH2 3.1 inh -98
Cc1ccc(NC(=O)CSc2ncc3c(n2)-c2ccc(Cl)cc2N(C)S3(=O)=O)cc1F	RXFP1 ag inconclusive (no result: KCNH2 3.1 inh, KCNH2 WT inh)
CN(C)S(=O)(=O)c1cccc(N=c2scc(-c3ccc4c(c3)NC(=O)CO4)n2CC2CCCO2)c1 (stereo unspecified)	none
COc1ccc(CN2CCN(Cc3cccc(Oc4ccccc4)c3)CC2)c(OC)c1OC	KCNH2 3.1 inh -73.4, KCNH2 WT inh inconclusive
